Measurements as given in PubChem BioAssay (NCATS).
Results filed as inconclusive are left out. The source made the active and inactive calls. Unless noted, calls come from the whole dose curve; as a rule, active = well fitted curve in the direction sought with a large enough effect; inconclusive = small, poorly fitted or top-dose-only effect, or another doubt; inactive = no such curve, though single readings can be large; an effect the other way counts as inactive or inconclusive.

Key:
[1] = Cell Viability - LYMP2-021 (AID 974);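 note: compound exposure lasts 24 hours at 37 °C; % is set by controls: 0 for no effect and ±100 for the full control effect; nearly all actives have a fitted effect of over 55% in size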
Method in brief: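 Concentration-response cytotoxicity in a human lymphoblastoid line: 24 hr treatment at 37 C in complete culture medium, tetraoctylammonium bromide as positive control, luminescent ATP quantitation as viability measure.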

[2] = Cell Viability - LYMP2-023 (AID 975);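 note: cellular ATP measured by luciferase luminescence as viability proxy; series mostly up to about 92 µM; plate controls were DMSO only for no effect and 92 µM tetraoctylammonium bromide control for full effect; nearly all actives have a fitted effect of over 55% in size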
Method in brief: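 Concentration-dependent drop in intracellular ATP measures acute cytotoxicity in a human lymphoblastoid line treated for 24 hours in complete culture medium. AC50 values are taken from Hill-equation fits of qHTS data.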

[3] = Cell Viability - LYMP2-002 (AID 977);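 note: series mostly up to about 92 µM; compound exposure lasted 24 h at 37 °C; plate controls were DMSO only for no effect and 92 µM tetraoctylammonium bromide for full effect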
Method in brief: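 Human lymphoblastoid LYMP2-002 cells, 2500 per well, exposed to compounds for 24 h at 37 C in complete medium; viability read as intracellular ATP by CellTiter-Glo luminescence, AC50 from Hill fits.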

[4] = Cell Viability - LYMP2-006 (AID 978); note: series mostly up to about 92 µM; % is set by controls: 0 for no effect and ±100 for the full control effect; nearly all actives have a fitted effect of over 60% in size
Method in brief: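 qHTS, 1536-well; 2500 cells/well, 5 hr 37 C; cpd 24 hr 37 C; CellTiter-Glo 30 min RT; luminescence. Tetraoctylammonium bromide pos. ctrl. AC50 via Hill eqn.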

[5] = Cell Viability - LYMP2-007 (AID 979);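 note: cells exposed to compound for 24 h before reading; 0% = DMSO only and the negative end = 92 µM tetraoctylammonium bromide; nearly all actives have a fitted effect of over 60% in size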
Method in brief: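 Acute toxicity is scored as a concentration-dependent fall in intracellular ATP in human lymphoblastoid cells treated 24 hr at 37 C, measured by luciferase luminescence; Hill-equation modelling yields AC50.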

[6] = Cell Viability - LYMP2-008 (AID 980); note: % is set by controls: 0 for no effect and ±100 for the full control effect; nearly all actives have a fitted effect of over 60% in size
Method in brief: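 Acute cytotoxicity is scored as concentration-dependent loss of cellular ATP in a human lymphoblastoid line after 24 hr treatment at 37 C. ATP is quantified by luciferase luminescence.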

[7] = Cell Viability - LYMP2-010 (AID 981); note: % is set by controls: 0 for no effect and ±100 for the full control effect; nearly all actives have a fitted effect of over 55% in size
Method in brief: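 Acute toxicity is scored as a concentration-dependent loss of cellular ATP in human lymphoblastoid cells after 24 hr compound exposure in complete medium. Tetraoctylammonium bromide is the positive control.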

[8] = Cell Viability - LYMP2-012 (AID 982);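 note: cellular ATP by luciferase luminescence where a drop means cytotoxicity; cells exposed to compound for one day before reading; 0% = DMSO only and full loss = 92 µM tetraoctylammonium bromide; nearly all actives have a fitted effect of over 55% in size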
[9] = Cell Viability - LYMP2-014 (AID 983);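 note: series mostly up to about 92 µM; plate controls were DMSO only for no effect and 92 µM tetraoctylammonium bromide for full effect; nearly all actives have a fitted effect of over 50% in size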
Method in brief: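 Decrease in intracellular ATP after 24 hr treatment at 37 C, measured by luciferase luminescence, indicated cytotoxicity. Concentration-response data were fitted with the standard Hill equation to give AC50.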

[10] = Cell Viability - LYMP2-016 (AID 984)
Method in brief: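 qHTS, 1536-well: 2500 LYMP2-016 cells/well, 5 hr 37 C, compound added, 24 hr 37 C, CellTiter-Glo 30 min RT, luminescence. Tetraoctylammonium bromide positive control. AC50 via Hill fit.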

[11] = Cell Viability - LYMP2-020 (AID 986)
Method in brief: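 Acute cytotoxicity in a human lymphoblastoid line is scored as a concentration-dependent fall in cellular ATP after 24 hr at 37 C in complete medium. The positive control is tetraoctylammonium bromide, and potency is given as Hill-fit AC50.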

[12] = Cell Viability - LYMP2-022 (AID 987)
Method in brief: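 Acute toxicity in a human lymphoblastoid line is scored as decreased intracellular ATP after 24 hr compound treatment at 37 C. ATP is measured by CellTiter-Glo luminescence; curves are fitted with the Hill equation to give AC50.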

[13] = Cell Viability - LYMP2-024 (AID 988);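 note: plate controls were DMSO only for no effect and 92 µM tetraoctylammonium bromide for full effect; nearly all actives have a fitted effect of over 60% in size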
Method in brief: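 Acute toxicity is measured as concentration-dependent loss of intracellular ATP in a human lymphoblastoid line treated 24 hours at 37 C. Luciferase luminescence quantifies ATP; AC50 values come from standard Hill-equation modelling.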

[14] = Cell Viability - LYMP2-026 (AID 989); note: % is set by controls: 0 for no effect and ±100 for the full control effect; nearly all actives have a fitted effect of over 50% in size
Method in brief: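 Concentration-dependent loss of intracellular ATP in human lymphoblastoid cells after 24 hr at 37 C, quantified by luciferase luminescence. AC50 derived from standard Hill equation.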

[15] = Cell Viability - LYMP1-002 - Assay at 24 hr (AID 993); note: % is set by controls: 0 for no effect and ±100 for the full control effect
Method in brief: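 qHTS, LYMP1-002 lymphoblastoid, 24 h cpd, 37 C, CellTiter-Glo ATP luminescence; AC50 via Hill eq.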

[16] = Cell Viability - LYMP1-002 - Assay at 40 hr (AID 994)
Method in brief: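 Viability in the human lymphoblastoid line was measured as intracellular ATP via CellTiter-Glo after 40 hr compound exposure. Tetraoctylammonium bromide served as positive control.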

[17] = target: Bile acid receptor (Homo sapiens) (UniProt Q96RI1); test: qHTS assay for small molecule antagonists of farnesoid X receptor signaling (AID 588526; calls by dose curve; note: % is set by controls: 0 for no effect and ±100 for the full control effect)
Bile acid receptor (Homo sapiens), sequence (Q96RI1 whole entry, looked up): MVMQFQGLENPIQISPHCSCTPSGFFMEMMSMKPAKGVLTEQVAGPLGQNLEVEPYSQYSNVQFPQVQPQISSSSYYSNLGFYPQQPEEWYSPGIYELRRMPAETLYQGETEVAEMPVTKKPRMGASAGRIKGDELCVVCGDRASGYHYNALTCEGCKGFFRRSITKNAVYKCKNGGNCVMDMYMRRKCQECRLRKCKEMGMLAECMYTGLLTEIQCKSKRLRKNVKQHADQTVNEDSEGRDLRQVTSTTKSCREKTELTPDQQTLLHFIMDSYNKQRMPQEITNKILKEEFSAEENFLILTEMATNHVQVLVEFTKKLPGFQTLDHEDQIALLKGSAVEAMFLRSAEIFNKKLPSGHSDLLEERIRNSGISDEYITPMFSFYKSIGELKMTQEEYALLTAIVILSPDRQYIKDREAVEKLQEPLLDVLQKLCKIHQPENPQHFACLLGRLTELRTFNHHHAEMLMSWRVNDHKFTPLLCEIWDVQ
Method in brief: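 Antagonist mode: titrated compounds tested against chenodeoxycholic acid stimulation (normalized to 50 uM CDCA and DMSO) in GeneBLAzer HEK293T cells for 16 h. Beta-lactamase read by CCF4 fluorescence; IC50 from Hill fits.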

[18] = target: Glucocorticoid receptor (Homo sapiens) (UniProt P04150); test: qHTS assay for small molecule agonists of glucocorticoid receptor signaling (AID 588532; active = well fitted curve in the direction sought with a large enough effect in the signal ratio, with a control signal flat; the % refers to the signal ratio;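 note: 100% = dexamethasone at 0.1 µM and 0% = DMSO only wells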); settings: HeLa MMTV-bla, beta-lactamase ratio, agonist, 18 h; stronger effect = higher value; percent of dexamethasone control, DMSO zero
Glucocorticoid receptor (Homo sapiens), sequence (P04150 whole entry, looked up): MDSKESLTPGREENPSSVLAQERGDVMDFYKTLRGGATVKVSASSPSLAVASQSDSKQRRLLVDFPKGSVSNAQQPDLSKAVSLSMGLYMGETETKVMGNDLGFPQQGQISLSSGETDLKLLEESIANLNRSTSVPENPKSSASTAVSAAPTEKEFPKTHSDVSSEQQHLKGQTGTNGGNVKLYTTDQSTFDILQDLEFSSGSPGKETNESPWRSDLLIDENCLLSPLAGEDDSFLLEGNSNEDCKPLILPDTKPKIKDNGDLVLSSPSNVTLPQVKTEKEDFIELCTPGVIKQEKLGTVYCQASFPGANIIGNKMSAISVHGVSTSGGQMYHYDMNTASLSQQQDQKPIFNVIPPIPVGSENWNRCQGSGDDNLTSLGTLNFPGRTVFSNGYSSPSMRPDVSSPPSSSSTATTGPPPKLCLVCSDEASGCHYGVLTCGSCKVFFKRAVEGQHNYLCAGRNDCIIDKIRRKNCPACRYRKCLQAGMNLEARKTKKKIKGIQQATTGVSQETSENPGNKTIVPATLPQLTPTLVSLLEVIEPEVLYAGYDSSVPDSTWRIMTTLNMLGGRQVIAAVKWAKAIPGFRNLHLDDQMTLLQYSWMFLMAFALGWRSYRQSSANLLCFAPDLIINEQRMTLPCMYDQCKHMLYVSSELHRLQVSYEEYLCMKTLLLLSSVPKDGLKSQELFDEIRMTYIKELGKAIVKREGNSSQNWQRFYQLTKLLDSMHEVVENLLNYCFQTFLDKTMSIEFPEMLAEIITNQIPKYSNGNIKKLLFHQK
Method in brief: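 Cells were plated and rested 3-5 h at 37 C, compounds were added in titration and incubated 18 h, then CCF4 substrate was loaded for 2 h at RT before reading blue/green fluorescence. EC50 came from Hill-equation fitting.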

[19] = qHTS assay for small molecule antagonists of peroxisome proliferator-activated receptor delta signaling (AID 588535; active = well fitted inhibition curve with a large enough effect in the signal ratio, with a control signal flat, not every such curve was filed as active; the % refers to the signal ratio;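 for max response: cells co-treated with a PPAR-delta agonist as stimulator during compound exposure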); settings: HEK293T PPARd-UAS-bla, beta-lactamase FRET ratio, 18 h; 460 nm channel
Method in brief: (§1)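 Cells were seeded at 4000 per well in assay medium containing 2% charcoal/dextran FBS and held 5 hrs at 37 C. Compounds were then added for 18 hrs. CCF4 substrate was applied for 2 hrs at room temperature before fluorescence reading.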

[20] = target: Peroxisome proliferator-activated receptor delta (Homo sapiens) (UniProt Q03181); test: as above
Peroxisome proliferator-activated receptor delta (Homo sapiens), sequence (Q03181 whole entry, looked up): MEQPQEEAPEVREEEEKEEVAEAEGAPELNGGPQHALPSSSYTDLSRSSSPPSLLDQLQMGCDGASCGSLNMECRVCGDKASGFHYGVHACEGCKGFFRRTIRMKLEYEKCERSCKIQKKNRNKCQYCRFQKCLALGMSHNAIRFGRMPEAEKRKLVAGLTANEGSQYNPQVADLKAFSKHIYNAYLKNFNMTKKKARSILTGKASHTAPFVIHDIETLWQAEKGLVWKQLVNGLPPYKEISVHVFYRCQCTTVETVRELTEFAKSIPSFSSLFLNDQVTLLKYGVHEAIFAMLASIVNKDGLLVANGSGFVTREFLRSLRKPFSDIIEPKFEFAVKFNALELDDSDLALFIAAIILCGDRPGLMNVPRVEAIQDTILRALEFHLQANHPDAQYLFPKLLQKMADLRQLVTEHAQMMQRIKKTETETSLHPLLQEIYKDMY
Method in brief: as §1

[21] = target: Peroxisome proliferator-activated receptor gamma (Homo sapiens) (UniProt P37231); test: qHTS assay for small molecule agonists of peroxisome proliferator-activated receptor gamma signaling (AID 588536; active = well fitted curve in the direction sought with a large enough effect in the signal ratio, with a control signal flat, not every such curve was filed as active; the % refers to the signal ratio;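 note: 0% = DMSO basal wells and 100% = rosiglitazone at 2 µM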)
Peroxisome proliferator-activated receptor gamma (Homo sapiens), sequence (P37231 whole entry, looked up): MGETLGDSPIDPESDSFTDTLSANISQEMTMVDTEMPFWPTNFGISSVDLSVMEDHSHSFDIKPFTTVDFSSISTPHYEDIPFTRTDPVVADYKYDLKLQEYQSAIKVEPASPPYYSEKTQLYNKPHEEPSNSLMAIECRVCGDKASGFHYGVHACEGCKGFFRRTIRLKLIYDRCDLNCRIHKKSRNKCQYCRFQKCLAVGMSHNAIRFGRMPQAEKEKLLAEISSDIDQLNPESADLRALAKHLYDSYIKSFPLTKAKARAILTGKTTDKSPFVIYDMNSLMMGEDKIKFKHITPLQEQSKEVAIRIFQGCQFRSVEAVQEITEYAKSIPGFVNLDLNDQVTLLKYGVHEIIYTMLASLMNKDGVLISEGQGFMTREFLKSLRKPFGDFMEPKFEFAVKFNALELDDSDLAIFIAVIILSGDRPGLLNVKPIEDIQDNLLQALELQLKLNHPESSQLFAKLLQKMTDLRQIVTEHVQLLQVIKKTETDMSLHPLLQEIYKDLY
Method in brief: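 PPAR-gamma-UAS-bla HEK293 cells in medium with 1% charcoal/dextran-treated FBS were exposed to compounds for 16 h at 37 C. Beta-lactamase activity was read with CCF4 substrate (405 nm excitation, 460/530 nm emission).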

[22] = target: Vitamin D3 receptor (Homo sapiens) (UniProt P11473); test: qHTS assay for small molecule antagonists of vitamin D receptor signaling (AID 588541; calls by dose curve;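 note: receptor activated by calcitriol during compound treatment; series mostly up to about 77 µM; % is set by controls: 0 for no effect and ±100 for the full control effect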)
Vitamin D3 receptor (Homo sapiens), sequence (P11473 whole entry, looked up): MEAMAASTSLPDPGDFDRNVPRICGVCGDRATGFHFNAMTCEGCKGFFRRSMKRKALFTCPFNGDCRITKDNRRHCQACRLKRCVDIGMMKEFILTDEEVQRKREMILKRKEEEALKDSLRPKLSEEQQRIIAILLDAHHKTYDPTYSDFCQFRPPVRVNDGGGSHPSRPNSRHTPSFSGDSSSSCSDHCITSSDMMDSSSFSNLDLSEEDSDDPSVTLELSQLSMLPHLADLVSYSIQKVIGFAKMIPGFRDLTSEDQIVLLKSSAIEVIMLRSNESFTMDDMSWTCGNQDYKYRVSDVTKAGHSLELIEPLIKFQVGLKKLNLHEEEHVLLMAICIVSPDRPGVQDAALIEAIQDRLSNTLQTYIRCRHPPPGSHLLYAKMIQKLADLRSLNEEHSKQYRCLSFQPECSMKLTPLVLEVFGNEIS
Method in brief: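 VDR-UAS-bla HEK293T cells in 2% charcoal-stripped FBS were stimulated with 1-alpha,25-dihydroxyvitamin D3 (3 nM final) plus compound for 16 h at 37 C. The beta-lactamase CCF4 readout was normalized to 50 nM agonist and DMSO, and Hill fits gave IC50.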

[23] = target: Vitamin D3 receptor (Homo sapiens) (UniProt P11473); test: qHTS assay for small molecule agonists of vitamin D receptor signaling (AID 588543; calls by dose curve;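 note: 0% = DMSO basal and 100% = reference agonist control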)
Method in brief: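 β-lactamase reporter, VDR-UAS-bla HEK293T, agonist mode. Cells plated 5 h at 37 °C, compound titration 16 h at 37 °C, CCF4 dye 2 h RT, ratio 460/530 nm. Hill fit → EC50, efficacy vs 50 nM 1α,25-(OH)2D3.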

[24] = qHTS assay for small molecule agonists of retinoid X receptor alpha signaling (AID 588544; calls by dose curve;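 for activation: 0% = DMSO basal wells and 100% = reference agonist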); settings: HEK293T RXRa-UAS-bla, beta-lactamase reporter, 18 h; 530 nm emission
[25] = target: Retinoic acid receptor RXR-alpha (Homo sapiens) (UniProt P19793); test: as above
Retinoic acid receptor RXR-alpha (Homo sapiens), sequence (P19793 whole entry, looked up): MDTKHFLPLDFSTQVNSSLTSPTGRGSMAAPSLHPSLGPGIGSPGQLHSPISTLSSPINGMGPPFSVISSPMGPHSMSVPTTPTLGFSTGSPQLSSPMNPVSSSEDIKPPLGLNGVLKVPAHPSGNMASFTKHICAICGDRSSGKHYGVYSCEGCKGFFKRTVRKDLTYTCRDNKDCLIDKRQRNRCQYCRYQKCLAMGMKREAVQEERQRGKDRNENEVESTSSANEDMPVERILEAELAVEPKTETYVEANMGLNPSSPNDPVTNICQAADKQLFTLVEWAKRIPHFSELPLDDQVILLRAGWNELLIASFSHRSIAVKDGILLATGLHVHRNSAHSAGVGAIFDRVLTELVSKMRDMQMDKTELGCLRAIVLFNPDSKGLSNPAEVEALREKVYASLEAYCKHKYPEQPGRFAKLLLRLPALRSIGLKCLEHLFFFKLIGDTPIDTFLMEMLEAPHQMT

[26] = target: Thyroid hormone receptor beta (Homo sapiens) (UniProt P10828); test: qHTS assay for small molecule agonists of thyroid hormone receptor beta signaling (AID 588545; calls by dose curve;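 note: 0% = DMSO only and 100% = 10 nM T3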)
Thyroid hormone receptor beta (Homo sapiens), sequence (P10828 whole entry, looked up): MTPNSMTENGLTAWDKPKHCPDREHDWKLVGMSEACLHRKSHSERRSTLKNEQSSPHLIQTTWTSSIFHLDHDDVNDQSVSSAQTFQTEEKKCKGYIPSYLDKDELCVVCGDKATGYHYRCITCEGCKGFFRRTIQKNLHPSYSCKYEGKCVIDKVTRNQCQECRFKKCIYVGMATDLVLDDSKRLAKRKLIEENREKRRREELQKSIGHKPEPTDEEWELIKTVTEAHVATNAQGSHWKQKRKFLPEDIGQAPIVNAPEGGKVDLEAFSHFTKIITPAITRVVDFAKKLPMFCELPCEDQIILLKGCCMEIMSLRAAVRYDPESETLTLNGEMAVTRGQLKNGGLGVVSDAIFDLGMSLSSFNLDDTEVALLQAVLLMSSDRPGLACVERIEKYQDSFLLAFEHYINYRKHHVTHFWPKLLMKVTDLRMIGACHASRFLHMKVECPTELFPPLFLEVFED
Method in brief: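 Efficacy and EC50 values derive from Hill fits of qHTS titration data, normalized to 10 nM T3 and DMSO-only wells. HEK 293 reporter cells were stimulated for 18 hrs at 37 C, with beta-lactamase activity measured by CCF4 fluorescence.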

[27] = qHTS assay for small molecule antagonists of retinoid X receptor alpha signaling (AID 588546; active = well fitted inhibition curve with a large enough effect in the signal ratio, with a control signal flat, not every such curve was filed as active; the % refers to the signal ratio;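 note: cells stimulated with 9-cis-retinoic acid as agonist; % is set by controls: 0 for no effect and ±100 for the full control effect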); settings: HEK293T RXRa-UAS-bla, beta-lactamase ratio, antagonist mode; measured here: W530 green channel, cytotoxicity proxy
Method in brief: (§2)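 Beta-lactamase reporter inhibition, read as CCF4 fluorescence ratio (ex 405, em 460/530 nm) after 2 h at RT. HEK293T UAS-bla cells, 2500/well, were stimulated with 9-cis-RA at 500 or 100 nM final alongside test compound for 18 h at 37 C.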

[28] = target: Retinoic acid receptor RXR-alpha (Homo sapiens) (UniProt P19793); test: as above; settings: HEK293T RXRa-UAS-bla, beta-lactamase ratio, antagonist mode
Method in brief: as §2

[29] = target: Thyroid hormone receptor beta (Homo sapiens) (UniProt P10828); test: qHTS assay for small molecule antagonists of thyroid hormone receptor beta signaling (AID 588547; active = well fitted inhibition curve with a large enough effect in the signal ratio, with a control signal flat, not every such curve was filed as active; the % refers to the signal ratio); settings: TR-UAS-bla HEK293, beta-lactamase ratio, antagonist mode, 18 h
Method in brief: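 TR-UAS-bla GripTite HEK293 cells in 2% charcoal/dextran FBS medium; compounds 0.59 nM to 92 uM with T3 at 0.4nM final, 18 h at 37 C. Beta-lactamase read by CCF4 fluorescence (460/530 nm); Hill fits gave IC50 and efficacy.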

[30] = qHTS assay for small molecule agonists of the antioxidant response element (ARE) signaling pathway (AID 651741; active = well fitted activation curve with a large enough effect in the signal ratio; the % refers to the signal ratio; note: % of control where 0% means no effect)
Method in brief: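 HepG2 ARE-bla cells plated at 2,000 cells/well and incubated 5 h at 37 C/5% CO2 received 23 nL compound in DMSO. After 16 h at 37 C, LiveBLAzer B/G FRET substrate was applied for 2 h at room temperature and fluorescence read.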

[31] = qHTS assay for small molecule activators of the nuclear factor-kappa B (NF-kB) signaling pathway (AID 651749; active = well fitted activation curve with a large enough effect in the signal ratio; the % refers to the signal ratio; note: series mostly up to about 77 µM; % of control where 0% means no effect); settings: NF-kB-bla ME-180 cells, beta-lactamase FRET ratio, 16 h; stronger effect = higher value
Method in brief: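 Incubation lasted 16 hr at 37C in 5% CO2 after 23 nL compound addition to ME-180 NF-kB-bla cells. Activation appears as beta-lactamase-mediated FRET loss.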

[32] = target: Tumor necrosis factor (Homo sapiens) (UniProt P01375); test: qHTS assay to identify small molecules that stimulate Tumor Necrosis Factor-alpha (TNF-alpha) secretion (AID 651757; active = well fitted curve in the direction sought with a large enough effect in the signal ratio; the % refers to the signal ratio; note: 0% is about no effect)
Tumor necrosis factor (Homo sapiens), sequence (P01375 whole entry, looked up): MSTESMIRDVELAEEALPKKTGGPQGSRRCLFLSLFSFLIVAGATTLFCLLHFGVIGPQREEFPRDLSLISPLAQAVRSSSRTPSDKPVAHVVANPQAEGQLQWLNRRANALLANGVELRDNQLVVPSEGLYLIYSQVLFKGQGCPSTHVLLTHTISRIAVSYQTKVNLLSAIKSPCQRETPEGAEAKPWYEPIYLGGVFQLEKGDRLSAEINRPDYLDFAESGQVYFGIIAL
Method in brief: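 Secreted TNF-alpha from compound-treated THP-1 cells (17 hrs, 37 C) was quantified with a homogeneous time-resolved fluorescence antibody assay.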

[33] = qHTS assay for environmental chemicals that activate the Aryl hydrocarbon Receptor (AhR) signaling pathway (AID 651777); settings: 1A2-DRE human hepatoma cells, luciferase, 24 h; activation: stronger effect = higher value; note: % of control where 0% means no effect; nearly all actives have a fitted effect of over 15% in size
Method in brief: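 Luminescence read-out: One-Glo added for 30 min at RT after 24 hr compound treatment (37 C, 5% CO2) of human hepatoma cells expressing a DRE/CYP1A2 promoter–luciferase reporter; increased signal indicates AhR activation.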

[34] = target: Peroxisome proliferator-activated receptor alpha (Homo sapiens) (UniProt Q07869); test: qHTS assay for small molecule agonists of the peroxisome proliferator-activated receptor alpha (PPARalpha) signaling pathway (AID 651778); settings: PathHunter PPARalpha complementation, chemiluminescence, 6 h; max response: stronger effect = higher value; note: % of control where 0% means no effect
Peroxisome proliferator-activated receptor alpha (Homo sapiens), sequence (Q07869 whole entry, looked up, the tested form may be a part): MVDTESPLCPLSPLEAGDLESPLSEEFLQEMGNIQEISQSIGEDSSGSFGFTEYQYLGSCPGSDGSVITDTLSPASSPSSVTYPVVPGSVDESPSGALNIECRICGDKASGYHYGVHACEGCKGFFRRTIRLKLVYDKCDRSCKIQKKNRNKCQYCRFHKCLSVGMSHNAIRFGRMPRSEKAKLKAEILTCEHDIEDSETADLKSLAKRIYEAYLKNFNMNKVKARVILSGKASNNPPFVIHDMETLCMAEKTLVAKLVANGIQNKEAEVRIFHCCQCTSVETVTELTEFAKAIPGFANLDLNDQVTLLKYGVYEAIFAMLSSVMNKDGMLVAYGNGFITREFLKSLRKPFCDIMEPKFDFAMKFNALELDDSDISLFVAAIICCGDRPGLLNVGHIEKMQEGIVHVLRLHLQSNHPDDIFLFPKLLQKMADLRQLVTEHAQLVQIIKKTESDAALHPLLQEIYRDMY
Method in brief: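 Enzyme-fragment complementation assay in which ligand-bound PPARalpha translocates and forms an active enzyme that generates chemiluminescence. Cells were plated overnight, exposed to compound for 6 hr at 37 C, and then given detection reagent for 60 min at room temperature.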

[35] = target: Nuclear receptor ROR-gamma (Homo sapiens) (UniProt P51449); test: qHTS assay for small molecule antagonists of the retinoid-related orphan receptor gamma (ROR-gamma) signaling pathway (AID 651802)
Method in brief: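 Antagonism is scored as a fall in luminescence from a RORE-luciferase reporter in CHO cells expressing ROR under a TET-inducible promoter, measured 16hr after doxycycline induction in the presence of compound.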

[36] = qHTS assay for small molecule agonists of the antioxidant response element (ARE) signaling pathway measured by Nrf2-dependant transcriptional activity (AID 720636; active = well fitted curve in the direction sought with a large enough effect in the repeat runs; an effect the other way counts as inactive or inconclusive;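 note: HepG2 cells with an ARE-driven luciferase reporter; % of control where 0% means no effect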)
Method in brief: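 HepG2 ARE-luc reporter line, 1% dialyzed FBS; 6 hr attachment at 37 C, compound pinned in, 16 hr at 37 C/5% CO2; ONE-Glo, 30 min RT, luminescence read.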

[37] = qHTS assay for small molecule antagonists of the retinoid-related orphan receptor gamma (ROR-gamma) signaling pathway - cell viability counter screen (AID 720652; active = well fitted curve in the direction sought with a large enough effect in the repeat runs; an effect the other way counts as inactive or inconclusive)
Method in brief: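 Cytotoxicity is quantified via intracellular ATP (CellTiter-Glo luminescence) in doxycycline-induced CHO ROR response element-luciferase reporter cells treated with compound for 16 hr at 37 C, 5% CO2.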

[38] = qHTS assay for small molecule agonists of the antioxidant response element (ARE) signaling pathway measured by Nrf2-dependant transcriptional activity - cell viability counter screen (AID 720653; active = well fitted curve in the direction sought with a large enough effect in the repeat runs; an effect the other way counts as inactive or inconclusive; note: % is set by controls: 0 for no effect and ±100 for the full control effect); settings: ARE-bla HepG2 viability, CellTiter-Glo ATP luminescence, 16 h; max response: stronger effect = lower value
Method in brief: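 ARE-bla HepG2 cells treated with compounds for 16 h at 37C; this counter screen measures viability as intracellular ATP by CellTiter-Glo luminescence after 30 min at room temperature.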

[39] = qHTS assay for cell viability of HEK293 cells (AID 743288); settings: ATP luminescence (CellTiter-Glo), 18 h; max response: stronger effect = lower value; note: % is set by controls: 0 for no effect and ±100 for the full control effect; nearly all actives have a fitted effect of over 50% in size
Method in brief: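 Environmental chemicals tested in qHTS format against parental HEK293 cells; 18 h treatment, 37 C; read-out ATP luminescence (CellTiter-Glo), 30 min RT development.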

[40] = qHTS assay for cell viability of the p53RE-bla HCT-116 cell line (AID 743292)
Method in brief: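 Luminescent ATP quantitation (CellTiter-Glo) served as the viability read-out; reagent was added after 16 h compound exposure at 37 C and read after 30 min at room temperature. Cells: p53RE-bla HCT-116, 4,000 per well.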

[41] = target: Nuclear receptor subfamily 1 group I member 2 (Rattus norvegicus) (UniProt Q9R1A7); test: qHTS assay for small molecule activators of the rat pregnane X receptor (rPXR) signaling pathway (AID 651751; call rule not given here; note: 0% is about no effect); settings: rPXR reporter cells, luciferase (One-Glo), 24 h
Nuclear receptor subfamily 1 group I member 2 (Rattus norvegicus), sequence (Q9R1A7 whole entry, looked up): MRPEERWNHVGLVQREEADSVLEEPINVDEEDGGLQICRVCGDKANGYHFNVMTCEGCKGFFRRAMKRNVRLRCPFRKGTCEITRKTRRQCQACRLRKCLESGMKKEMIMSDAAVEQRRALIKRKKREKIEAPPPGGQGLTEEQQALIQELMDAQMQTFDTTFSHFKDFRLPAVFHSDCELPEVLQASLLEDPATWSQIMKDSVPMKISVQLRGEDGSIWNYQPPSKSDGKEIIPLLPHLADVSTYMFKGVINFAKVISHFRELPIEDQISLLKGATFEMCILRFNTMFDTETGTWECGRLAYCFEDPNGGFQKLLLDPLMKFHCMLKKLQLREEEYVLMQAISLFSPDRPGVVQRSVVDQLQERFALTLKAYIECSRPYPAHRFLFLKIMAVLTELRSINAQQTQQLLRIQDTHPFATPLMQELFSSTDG

[42] = qHTS assay for small molecule activators of the human pregnane X receptor (PXR) signaling pathway (AID 720659; call rule not given here; note: 0% is about no effect)

CCCCCC/C(C=O)=C\c1ccccc1
24.4%: max response [19]
10.6%: max response [27]
3.46%: max response [24]
inactive: Potency [1] | Potency [2] | Potency [3] | Potency [4] | Potency [5] | Potency [6] | Potency [7] | Potency [8] | Potency [9] | Potency [10] | Potency [11] | Potency [12] | Potency [13] | Potency [14] | Potency [15] | Potency [16] | Potency [17] | activation [18] -2.77% | outcome [20] | outcome [21] | Potency [22] | outcome [23] | outcome [25] | outcome [26] | max response [28] 9.05% | activity change % (negative = inhibition) [29] 8.8% | Potency [30] | activation [31] -0.556% | outcome [32] | activation [33] -0.354% | max response [34] -1.11% | Potency [35] | Potency [36] | Potency [37] | max response [38] 3.47% | max response [39] -1.93% | Potency [40] | max response [41] -2.08% | outcome [42]
